Results filed as inconclusive are left out. Entries that show only a call come without a potency. Active and inactive are the calls of the source. Calls come from the whole dose curve; as a rule, active = well fitted curve in the direction sought with a large enough effect; inconclusive = small, poorly fitted or top-dose-only effect, or another doubt; inactive = no such curve, though single readings can be large; an effect the other way counts as inactive or inconclusive. Where a SMILES comes first, the peptide text is derived from it.
Columns and labels:
[1] = P-glycoprotein substrates identified in KB-3-1 adenocarcinoma cell line, qHTS therapeutic library screen (AID 1346986); note: nearly all actives have a fitted effect of over 60% in size
Method in brief: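 Cells seeded 500/well in DMEM/10% FCS; compounds pinned in dose-response; 72 h incubation; CellTiter-Glo added, 5 min, luminescence. KB-8-5-11 run ±tariquidar to test reversal of P-gp resistance.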

[2] = P-glycoprotein substrates identified in KB-8-5-11 adenocarcinoma cell line, qHTS therapeutic library screen (AID 1346987); note: nearly all actives have a fitted effect of over 65% in size
Method in brief: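 KB-8-5-11, a colchicine-selected P-gp-overexpressing KB-3-1 subline, was grown without colchicine for the assay. Cells were seeded at 500 cells/well, dosed in concentration-response and incubated 72 h at 37 degree C, 5% CO2. Viability was read by CellTiter-Glo luminescence.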

With CO[C@@H]1COCC[C@@H]1N[C@@H]1CC[C@@](C(=O)N2CCc3ncc(C(F)(F)F)cc3C2)(C(C)C)C1 the Potency [1] was “inactive” and the Potency [2] was “inactive”.

For CN1C(=O)c2ccccc2-n2c(nc3ccccc3c2=O)[C@@]12O[C@H]2c1ccccc1, the Potency [1] was “inactive” and the Potency [2] was “inactive”.

In the case of C=C1CC23CC1(O)CCC2C1=CC2OC(=O)C(C)(C2O)C1C3C(=O)O (stereo not given), the Potency [1] is reported as “inactive” and the Potency [2] is reported as “inactive”.

In the case of CC1(C)NC2N(C1=O)c1ccccc1C2(O)CC(C(=O)O)n1cnc2ccccc2c1=O (stereo not given), the Potency [1] is reported as “inactive” and the Potency [2] is reported as “inactive”.

For CC1NC(=O)CNC(=O)C(C(C)C)NC(=O)C2CCCN2C(=O)C(C(C)C)NC(=O)C(Cc2c[nH]c3ccccc23)NC1=O (stereo not given) (cyclo(GAWVPV); configuration not given here), the Potency [1] was “inactive” and the Potency [2] was “inactive”.

With Cc1c(-c2ccnn2C)cc(C(=O)NCc2ccc(S(C)(=O)=O)cn2)c(=O)n1-c1cccc(C(F)(F)F)c1 the Potency [1] was “inactive” and the Potency [2] was “inactive”.

In the case of COc1c(OC2OC(CO)C(O)C(O)C2O)ccc(O)c1C(=O)OCc1ccccc1O[C@@H]1O[C@H](CO)[C@@H](O)[C@H](O)[C@H]1O (stereo not given in full), the Potency [1] is reported as “inactive” and the Potency [2] is reported as “inactive”.

With COc1cc(C2c3cc(O)c(OC)cc3CC(CO)C2CO)ccc1O (stereo not given) the Potency [1] was “inactive” and the Potency [2] was “inactive”.

With CCC(C)/C=C(C)/C=C/C1=CC2=C(Cl)C(=O)C(C)(OC(C)=O)C(=O)C2=CN1C1CCCCN(C(CCC(N)=O)C(=O)O)C1=O (stereo not given) the Potency [1] was “inactive” and the Potency [2] was “inactive”.

With C[C@@H]1O[C@@H](OC[C@H]2O[C@@H](OCCc3ccccc3)[C@H](O)[C@@H](O)[C@@H]2O)[C@H](O)[C@H](O)[C@H]1O the Potency [1] was “inactive” and the Potency [2] was “inactive”.

Reference: PubChem BioAssay (NCATS)
